Test results reported in PubChem BioAssay.

Assay: E. coli acrAB mutant growth effects, primary screen, E. coli filamentation inducers, strain DRC39, OD650, 48 h (AID 1179);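 further: screen aims at cell division blockers that make cells filament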
Conditions: E. coli DRC39 delta-acrAB growth, higher = more signal, called active from +8 up or from −8 down

z-score, inactive:
CCOC(=O)C1=CC[C@@H](c2ccccc2Cl)N(S(=O)(=O)c2ccc(C)cc2)C1 1.03
O=C1O[C@H](c2ccccc2)[C@H](c2ccccc2)N2[C@H]1[C@@H](C(=O)O)[C@]1(C(=O)Nc3ccc(C#CC4=CCCCC4)cc31)[C@H]2c1ccc(OCCO)cc1 -0.175
N#Cc1ccc(NN2C(C(O)c3ccc([N+](=O)[O-])cc3)C=CC3C(=O)N(c4ccccc4)C(=O)C32)cc1 (centres undefined) -0.418
C=C(CCCC)/C(=C/C[C@H](OC(C)=O)c1ccc(CO)o1)c1cnc2ccccc2c1 0.284
O=C1OCCC=C[C@H]2OC34C=CCN(Cc5ccccc5)C(=O)[C@H]3N(CCCCCCO)C(=O)[C@@H]4C12 (some centres undefined) 0.653
C[C@]1(C(=O)NCc2ccccc2)c2ccccc2C(=O)N(Cc2ccc(OC(F)(F)F)cc2)[C@H]1c1ccc(CO)cc1 0.806
CC(C)NC(=O)[C@@]1(Cc2ccccc2I)c2ccccc2C(=O)N(Cc2ccccc2)[C@H]1c1ccc(CO)cc1 -0.324
O=C1N(CCS(=O)(=O)c2ccccc2)c2ccccc2C[C@@]12COC(c1ccc(OCCCO)cc1)=N2 -0.726
CC1CC/C=C\[C@H]2OC34C=CCN(Cc5ccccc5)C(=O)[C@H]3N(CCCCCO)C(=O)[C@@H]4C2C(=O)O1 (some centres undefined) 0.667
